This is an account of results in PubChem BioAssay (NCI).

This is part of a sample that, as a whole, favours compounds with a hit. Of some 83,000 tested, about 20% had one in any assay.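 In brief: 96-well plates, 48 h treatment, single concentration, percent growth endpoint.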 A number with no mark means an inactive call. Activity calls are given as the source filed them. The calls were made as follows: active = growth percent below 10; inactive = the rest.

Some test systems named below: SK-MEL-2 melanoma; EKVX NSCLC; SN12C renal; UO-31 renal; TK-10 renal; ACHN renal; A498 renal; CCRF-CEM leukemia; MOLT-4 leukemia; SR leukemia; OVCAR-8 ovarian; OVCAR-5 ovarian; OVCAR-4 ovarian; SK-OV-3 ovarian; IGROV1 ovarian; OVCAR-3 ovarian; HS 578T breast; NCI/ADR-RES ovarian; CAKI-1 renal; RPMI-8226 leukemia.
What all share (assay): NCI-60 one-dose screen, 48 h (100 = growth as untreated, 0 = no growth, -100 = all killed)
Common to all, as to settings: 10 µM unless noted

Regarding `CCOC(=O)N1CCc2c(sc3c2C(=O)N[C@H](c2ccc(OC)cc2)N3)C1`, the growth with SK-MEL-2 melanoma was 96.5%; with EKVX NSCLC it was 101%; in the test on SN12C renal it was 85.4%; in the test with UO-31 renal it was 87.6%; in the test with TK-10 renal it was 109%; in the test with ACHN renal it was 103%. The growth with A498 renal is 96.4%; in the test with CCRF-CEM leukemia it was 95.9%; in the test on MOLT-4 leukemia, 99.7%; with SR leukemia it was 87.7%; in the test on OVCAR-8 ovarian, 89.2%; with OVCAR-5 ovarian it was 108%. Besides, the growth in the test with OVCAR-4 ovarian was 102%; in the test on SK-OV-3 ovarian, 65.4%; with IGROV1 ovarian, 107%; in the test on OVCAR-3 ovarian, 102%; in the test with HS 578T breast it was 98.7%; with NCI/ADR-RES ovarian it was 102%.

On to `CSc1nc2sc3cc(Cl)ccc3n2c(=N)c1C#N`, for which the growth was 87.3% with SK-MEL-2 melanoma; 81.9% in the test on EKVX NSCLC; 89.5% in the test with SN12C renal; 75.2% in the test on UO-31 renal; 83.8% with TK-10 renal; 69.9% with CAKI-1 renal. Further, the growth in the test on A498 renal is 98%; in the test on CCRF-CEM leukemia, 88.6%; with MOLT-4 leukemia, 15.7%; in the test on SR leukemia, 56.8%; with RPMI-8226 leukemia, 83.5%; with OVCAR-8 ovarian, 56.9%. In addition, the growth was 107% in the test on OVCAR-5 ovarian; 45.4% with OVCAR-4 ovarian; 72.4% with SK-OV-3 ovarian; 96.7% in the test on IGROV1 ovarian; 101% in the test on OVCAR-3 ovarian; 24.8% in the test on HS 578T breast. Moreover, in the test on NCI/ADR-RES ovarian, the growth was 58.4%.

For the compound `O=[N+]([O-])c1ccc(-c2cc3c(Nc4ccc(Cl)c(C(F)(F)F)c4)ncnc3s2)cc1`, the growth in the test on SK-MEL-2 melanoma is -4.98% (active); in the test on EKVX NSCLC it was 7.59% (active); with SN12C renal, 2.43% (active); with UO-31 renal, -3.64% (active); with TK-10 renal, 9.44% (active); with ACHN renal, 4.57% (active). The growth with A498 renal is -13% (active); in the test with CCRF-CEM leukemia it was 17.5%; with MOLT-4 leukemia it was 9.22% (active); in the test with OVCAR-8 ovarian, 10.1%; in the test with OVCAR-5 ovarian it was 26.6%; in the test on OVCAR-4 ovarian, 11.1%. In addition, the growth in the test with SK-OV-3 ovarian was -11.5% (active); in the test on IGROV1 ovarian it was 38%; with OVCAR-3 ovarian it was 5.57% (active); in the test on HS 578T breast, 37.9%; with NCI/ADR-RES ovarian, 2.94% (active).

On to `Cc1nc(Nc2ccc(NC(=S)Nc3ccccc3)cc2)nc2nc(Nc3cccc(Cl)c3)[nH]c(=O)c12`, for which the growth in the test with SK-MEL-2 melanoma was 88.8%; in the test with EKVX NSCLC, 119%; in the test with SN12C renal, 97.4%; in the test with UO-31 renal it was 96.4%; in the test with TK-10 renal, 142%; in the test on ACHN renal, 96.7%. Further, the growth was 91.3% in the test with A498 renal; 64.9% in the test on MOLT-4 leukemia; 62.7% in the test on SR leukemia; 57.2% in the test with RPMI-8226 leukemia; 97.2% with OVCAR-8 ovarian; 101% in the test on OVCAR-5 ovarian. For the same compound, the growth is 102% in the test with OVCAR-4 ovarian; 95.7% with SK-OV-3 ovarian; 139% with OVCAR-3 ovarian; 67.1% in the test on HS 578T breast; 110% in the test on NCI/ADR-RES ovarian.

With `CCCCCCCCc1cc[n+](CC(=O)c2ccc(Br)cc2)cc1`, the growth in the test on SK-MEL-2 melanoma is 0.325% (active); in the test with EKVX NSCLC, 35.7%; in the test on SN12C renal it was 8.54% (active); with UO-31 renal it was 38.2%; in the test on TK-10 renal, -67.5% (active); with CAKI-1 renal, 41.4%. Also, the growth in the test with A498 renal is 88.8%; in the test with CCRF-CEM leukemia, 0.476% (active); with RPMI-8226 leukemia it was -9.98% (active); in the test with OVCAR-8 ovarian it was -65.8% (active); in the test on OVCAR-5 ovarian, 51.9%; with OVCAR-4 ovarian it was 18.8%. The growth is 22% in the test on SK-OV-3 ovarian, -44.1% (active) with OVCAR-3 ovarian, -29.2% (active) in the test on HS 578T breast and 93.3% in the test on NCI/ADR-RES ovarian.

For the compound `CCOC(=O)c1c2c(c(C)n1C)-c1nn(Cc3ccc(OC)cc3)cc1CC2`, the growth with SK-MEL-2 melanoma is 111%; in the test with EKVX NSCLC, 79.6%; with SN12C renal, 92.5%; with UO-31 renal, 91.3%; with TK-10 renal, 206%; in the test with CAKI-1 renal, 85.2%. Also, the growth was 98.7% with A498 renal; 82.9% in the test with CCRF-CEM leukemia; 69.4% with MOLT-4 leukemia; 71.2% in the test on SR leukemia; 77.8% with RPMI-8226 leukemia; 100% in the test on OVCAR-8 ovarian. In addition, the growth was 71.2% with OVCAR-4 ovarian, 109% with SK-OV-3 ovarian and 108% in the test with OVCAR-3 ovarian.

With `O=[N+]([O-])c1ccc2[nH]cc(-c3c4ccsc4cc4[nH]c5ccc([N+](=O)[O-])cc5c34)c2c1`, the growth with SK-MEL-2 melanoma was 2.1% (active); in the test with EKVX NSCLC it was 29%; in the test with SN12C renal, 21.7%; with UO-31 renal, 22.9%; in the test on TK-10 renal it was 30.9%; in the test on CAKI-1 renal it was 26.2%. The growth in the test on A498 renal is -16.6% (active); in the test with CCRF-CEM leukemia, 7.42% (active); in the test on MOLT-4 leukemia it was 5.22% (active); in the test on SR leukemia, 10.2%; with RPMI-8226 leukemia, 9.85% (active); in the test on OVCAR-8 ovarian, 7.43% (active). In addition, the growth in the test with OVCAR-5 ovarian is 10.9%; in the test with OVCAR-4 ovarian it was 35.1%; with SK-OV-3 ovarian it was 15.1%; with IGROV1 ovarian it was 21.9%; with OVCAR-3 ovarian, -21.3% (active); in the test with HS 578T breast, 26.6%. Also, the growth in the test with NCI/ADR-RES ovarian was -14.1% (active).

Take `CCCc1nc2ccccn2c1Nc1ccc(C(=O)NO)cc1`: the growth is 92.1% in the test with SK-MEL-2 melanoma; 100% in the test on EKVX NSCLC; 86.5% in the test with SN12C renal; 83.3% with UO-31 renal; 94.7% with TK-10 renal; 88.8% in the test on CAKI-1 renal. Further, the growth in the test on A498 renal is 87.3%; in the test on CCRF-CEM leukemia it was 74.2%; in the test with RPMI-8226 leukemia it was 76.3%; in the test on OVCAR-8 ovarian, 78%; with OVCAR-5 ovarian it was 93.7%; in the test on OVCAR-4 ovarian it was 91.1%. The growth is 80.9% in the test on SK-OV-3 ovarian; 111% with IGROV1 ovarian; 99.1% with OVCAR-3 ovarian; 94.6% with HS 578T breast; 84.6% with NCI/ADR-RES ovarian.

For the compound `Clc1ccc(-c2nc(NCCc3ccccc3)nc3c(NCCc4ccccc4)cnn23)cc1`, the growth in the test with SK-MEL-2 melanoma was 79.6%; with EKVX NSCLC, 79.5%; in the test on SN12C renal, 80.7%; in the test with UO-31 renal it was 86.7%; with TK-10 renal it was 60.1%; in the test on ACHN renal, 98.7%. Further, the growth is 71.4% with A498 renal; 82.6% with CCRF-CEM leukemia; 89.1% in the test on MOLT-4 leukemia; 72% with SR leukemia; 47.5% in the test on OVCAR-8 ovarian; 91.2% with OVCAR-5 ovarian. For the same compound, the growth is 7.73% (active) in the test with OVCAR-4 ovarian; 75.8% in the test on SK-OV-3 ovarian; 71.5% in the test with IGROV1 ovarian; 48.9% with OVCAR-3 ovarian; 76.6% in the test on HS 578T breast; 74.5% with NCI/ADR-RES ovarian.
